In PubChem BioAssay (NCATS):
Inconclusive results are not listed. A call without a number means that no potency is given here. A number with no mark means an inactive call. Calls of active or inactive are those of the source. Calls follow the shape of the dose curve; as a rule, active = well fitted curve in the direction sought with a large enough effect; inconclusive = small, poorly fitted or top-dose-only effect, or another doubt; inactive = no such curve, though single readings can be large; an effect the other way counts as inactive or inconclusive.

How the values were obtained:
[1] = target: Calcium and integrin-binding protein 1 (Homo sapiens) (UniProt Q99828); assay: Primary qHTS for Identification of Calcium Integrin Binding Protein 1 (CIB1) Competitor (AID 1508620);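 also: GST tagged CIB1 binding a fluorescein labelled alphaIIb integrin peptide tracer; top concentration of the series differs between compounds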
How it was run: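 Fluorescence polarization competition: CIB1-GST (1 uM final) preincubated with compound 15 min at room temperature, then FITC-labeled alphaIIb peptide (100 nM final) added for another 15 min. Polarization read at Ex 480/Em 540.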

[2] = Primary qHTS for inhibitors of nuclear receptor binding SET domain protein 2 (NSD2) in an isogenic RCH-ACV NSD2 p.E1099K mutant (9B) (AID 1645876); also: nearly all actives have a fitted effect of over 70% in size
[3] = Primary qHTS for inhibitors of nuclear receptor binding SET domain protein 2 (NSD2) in an RCH-ACV wild type WT cells (2C) (AID 1645877); also: nearly all actives have a fitted effect of over 70% in size; also: potency is read from the fitted curve at half-maximal effect

Calcium and integrin-binding protein 1 (Homo sapiens), sequence (Q99828 whole entry, looked up): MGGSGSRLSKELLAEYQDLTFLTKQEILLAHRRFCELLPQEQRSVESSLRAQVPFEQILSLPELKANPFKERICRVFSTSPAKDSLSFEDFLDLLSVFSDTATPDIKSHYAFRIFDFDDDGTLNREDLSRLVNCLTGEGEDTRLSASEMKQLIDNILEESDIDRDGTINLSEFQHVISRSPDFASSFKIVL

Structure (SMILES) | Potency [1] | Potency [2] | Potency [3] | activity change, negative = viability loss [2] | activity change, negative = cell killing [3] | activity change, negative = inhibition [1]
C[C@]12CC/C(=N\OCC(=O)O)C=C1CC[C@@H]1[C@@H]2[C@@H](O)C[C@@]2(C)[C@H]1CC[C@]2(O)C(=O)CO | inactive | inactive | 9.16 µM (active) |  |  | 
O=C(/C=C/c1ccc(O)cc1)OCC1OC(O)C(OC2OC(CO)C(O)C(O)C2O)C(O)C1O (configuration not stated) | inactive | inactive | inactive |  |  | 
Cc1occc(=O)c1O[C@@H]1O[C@H](CO[C@@H]2OC[C@](O)(CO)[C@H]2O)[C@@H](O)[C@H](O)[C@H]1O | inactive | inactive | inactive |  |  | 
OC[C@@]1(O)CO[C@H](OC[C@H]2O[C@@H](OCCc3ccccc3)[C@H](O)[C@@H](O)[C@@H]2O)[C@@H]1O | inactive | inactive | inactive |  |  | 
C[C@H]1[C@H](C)CC[C@]2(C(=O)OC3OC(CO)C(O)C(O)C3O)CC[C@]3(C(=O)O)C(=CCC4[C@@]5(C)CC[C@H](O[C@@H]6O[C@@H](C)[C@H](OC7OC(CO)C(O)C(O)C7O)[C@@H](O)[C@H]6O)C(C)(C)C5CC[C@]43C)[C@H]12 (some centres not stated) | inactive |  |  | -7.55% [at 9.23 µM] | -2.86% [at 9.23 µM] | 
C/C(CO)=C1/CCC23COC(C2)C(O)(C(=O)O)CCC13 (configuration not stated) | inactive | inactive | inactive |  |  | 
CC1OC(O[C@H]2CC[C@@]3(C)C(CC[C@]4(C)C3CC=C3C5CC(C)(C)CC[C@]5(C(=O)OC5OC(CO)C(OC6OCC(OC7OCC(O)C(O)C7O)C(O)C6O)C(O)C5O)CC[C@]34C)C2(C)C)C(O)C(O)C1OC1OC(CO)C(O)C(OC2OC(CO)C(O)C(O)C2O)C1O (some centres not stated) |  |  |  | -12.9% [at 9.23 µM] | -19.1% [at 9.23 µM] | -8.26% [at 12.4 µM]
CC1=CC2=C(C)C(=O)C(C)(O)C(O)C2CO1 (configuration not stated) | inactive | inactive | inactive |  |  | 
CC(=O)OC1C(O)/C(C)=C\C2C(OC(=O)c3ccccc3)C(C)CC2(OC(C)=O)C(OC(C)=O)C(C)/C=C/C(C)(C)C1OC(C)=O (configuration not stated) | inactive | inactive | inactive |  |  | 
CC1(C)[C@@H]2CC=C(CO[C@@H]3O[C@H](CO[C@@H]4OC[C@H](O)[C@H](O)[C@H]4O)[C@@H](O)[C@H](O)[C@H]3O)[C@H]1C2 | inactive | inactive | inactive |  |  | 
COc1cc(C(O)C2COC(c3ccc(OC4OC(CO)C(O)C(O)C4O)c(OC)c3)C2CO)ccc1O (configuration not stated) | inactive | inactive | inactive |  |  | 
COC(=O)C(CC1(O)c2ccccc2N2C(=O)C(CC(C)C)NC21)n1cnc2ccccc2c1=O (configuration not stated) | inactive | inactive | inactive |  |  | 
C/C=C(\C)C(=O)OC[C@H]1O[C@@H](O[C@H]2[C@@H](O[C@H]3O[C@H](COC(=O)/C(C)=C/C)[C@@H](O)[C@H](O)[C@H]3O[C@@H]3O[C@H](COC(=O)/C(C)=C/C)[C@@H](O)[C@H](OC(=O)/C(C)=C/C)[C@H]3O)O[C@H](COC(=O)/C(C)=C/C)[C@@H](O)[C@@H]2O)[C@H](O)[C@@H](O)[C@@H]1O | inactive |  |  | -1.81% [at 9.23 µM] | -6.87% [at 9.23 µM] | 
C[C@H]1CC[C@H]2[C@@H](C=C[C@@](C)(O)[C@]2(C)C(=O)CCO)C1 | inactive | inactive | inactive |  |  | 
CCN=C1N[C@@H]2[C@@H](O)[C@H](O)[C@@H](CO)O[C@@H]2S1 | inactive | inactive | inactive |  |  | 
COC(=O)c1cc(OC)cc(OC)c1C(=O)c1c(OC)cc2c(c1O)C1CCC(O)C(C)(O2)O1 (configuration not stated) | inactive | inactive | inactive |  |  | 
C[C@@]1(C(=O)O)CCC[C@@]2(C)C3=CC[C@H]4C[C@@]3(CC[C@H]12)CC4(O)CO (some centres not stated) | inactive | inactive | inactive |  |  | 
CC1(CO)CCCC2(C)C3COC(=O)C3=CC(O)C12 (configuration not stated) | inactive | inactive | inactive |  |  | 
CC(=O)OC1CC(=O)C2(C)C3CC4=C(OC(C)CC4=O)OC3(C)CCC2C1(C)C (configuration not stated) | inactive | inactive | inactive |  |  | 
Fc1cccc(CN(C2=NCCN2)c2c(Cl)cccc2Cl)c1 | inactive | inactive | inactive |  |  | 
CCN(CCN(C)C)C(=O)CNCc1cc(C(N)=O)ccn1 | inactive | inactive | inactive |  |  | 
CC(O)C1NC(=O)C2CCCN2C1=O (configuration not stated) | inactive | inactive | inactive |  |  | 
O=C(C1OC1/C=C/c1ccc2c(c1)OCO2)N1CCCCC1 (configuration not stated) | inactive | inactive | inactive |  |  | 
COC(=O)[C@]1(C)CCC[C@@]2(C)[C@@H]3CC[C@@H]4C[C@@]3(CC[C@@H]21)C[C@H]4C(=O)O | inactive | inactive | inactive |  |  | 
C=C1C2(C)CC3C4(C)OC(C5OC56C4=CC(=O)OC6(C)C)C3(C)C13C(=O)OC(C)C3(O)C2=O (configuration not stated) | inactive | inactive | inactive |  |  | 
CC1=CC[C@@]2(C)CC[C@@](O)(C(C)C)[C@@H]2[C@@H](O)C1 | inactive | inactive | inactive |  |  | 
COc1cc(/C=C/C(=O)O[C@H]2[C@@H]3C=CO[C@@H](O[C@@H]4O[C@H](CO)[C@@H](O)[C@H](O)[C@H]4O)[C@@H]3[C@@]3(CO)O[C@@H]23)ccc1O | inactive | inactive | inactive |  |  | 

Structure (SMILES) | Potency [1] | Potency [2] | Potency [3] | activity change, negative = viability loss [2] | activity change, negative = cell killing [3] | activity change, negative = inhibition [1]
CC(C)C1NC(=O)C(CC2(O)c3ccccc3N3C(=O)C(Cc4ccccc4)NC32)NC1=O (configuration not stated) | inactive | inactive | inactive |  |  | 
CCOC(=O)C(CCc1ccccc1)NC(C)C(=O)N1Cc2ccccc2CC1C(=O)O (configuration not stated) | inactive | inactive | inactive |  |  | 
CC(=O)O[C@@H]1[C@H](O[C@@H]2O[C@H](CO)[C@@H](O)[C@H](O)[C@H]2O)[C@@H](O[C@@H]2O[C@@H](C)[C@H](O)[C@@H](O[C@@H]3O[C@H](CO)[C@@H](O)[C@H](O)[C@H]3O)[C@H]2O)[C@H](OC(=O)[C@]23CCC(C)(C)C[C@H]2C2=CCC4[C@@]5(C)C[C@H](O)[C@H](O[C@@H]6O[C@H](C(=O)O)[C@@H](O)[C@H](O)[C@H]6O)[C@@](C)(C(=O)O)C5CC[C@@]4(C)[C@]2(C)CC3)O[C@@H]1C (some centres not stated) |  |  |  | -4.25% [at 9.23 µM] | -3.72% [at 9.23 µM] | -1.12% [at 12.4 µM]
CC/C=C\CC1C(CC(=O)O)CCC1OC1OC(CO)C(O)C(O)C1O (configuration not stated) | inactive | inactive | inactive |  |  | 
COc1ccc(C(=O)CC(=O)O)c2c1C=CC(C)(C)O2 | inactive | inactive | inactive |  |  | 
CC(=O)/C=C/C1(O)C(C)(C)CC(O)CC1(C)O (configuration not stated) | inactive | inactive | inactive |  |  | 
C=C1C2(C)CC3C4(C)C=CC(=O)OC(C)(C)C4CCC3(C)C1(C(=O)OC)C(=O)C(C)(O)C2=O (configuration not stated) | inactive | inactive | inactive |  |  | 
C/C=C/C(=O)OC1/C=C/C(O)C(OC(C)=O)CCC(=O)OC1C (configuration not stated) | inactive | inactive | inactive |  |  | 
C=C(C(=O)O)C1CC(OC(=O)CC(C)CC)C2(C)CCCC(=C)C2C1 (configuration not stated) | inactive | inactive | inactive |  |  | 
CC(CC12CCCN1C(=O)C1CCCN1C2=O)OC(N)=O (configuration not stated) | inactive | inactive | inactive |  |  | 
COC(=O)C1=CO[C@@H](O[C@@H]2O[C@H](CO[C@@H]3O[C@H](CO)[C@@H](O)[C@H](O)[C@H]3O)[C@@H](O)[C@H](O)[C@H]2O)[C@@H]2C(CO)=CC[C@H]12 | inactive | inactive | inactive |  |  | 
O=C(O)c1cccc(C(=O)CCC2OC(n3cnc4c(=O)[nH]cnc43)C(O)C2O)c1 (configuration not stated) | inactive | inactive | inactive |  |  | 
CC(C)=CCC(O)[C@](C)(O)C1[C@H](O)C[C@@]2(C)C3CC=C4C(C[C@H](O)[C@@H](O[C@@H]5O[C@H](CO)[C@@H](O)[C@H](O)[C@H]5O)C4(C)C)[C@]3(C)C(=O)C[C@]12C (some centres not stated) | inactive | inactive | inactive |  |  | 
OC[C@H]1O[C@@H](OCc2ccccc2)[C@H](O[C@@H]2OC[C@@H](O)[C@H](O)[C@H]2O)[C@@H](O)[C@@H]1O | inactive | inactive | inactive |  |  | 
COC(=O)C1=COC(OC2OC(CO)C(O)C(O)C2O)C2C(C)C(OC(C)=O)C(OC(=O)c3ccccc3)C12 (configuration not stated) | inactive | inactive | inactive |  |  | 
Cc1occc(=O)c1O[C@@H]1O[C@H](COC(=O)CC(C)(O)CC(=O)O)[C@@H](O)[C@H](O)[C@H]1O (some centres not stated) | inactive | inactive | inactive |  |  | 
CC(C)/C=C1/NC(=O)C(C(C)C)n2c1nc1c(O)cccc1c2=O (configuration not stated) | inactive | inactive | inactive |  |  | 
COc1cc(C(CO)CO[C@@H]2O[C@H](CO)[C@@H](O)[C@H](O)[C@H]2O)ccc1O (some centres not stated) | inactive | inactive | inactive |  |  | 
O=C(/C=C/c1ccc(O)c(O)c1)O[C@@H]1[C@@H](O)[C@H](OC2CCCCC2O)O[C@H](CO)[C@H]1O (some centres not stated) | inactive | inactive | inactive |  |  | 
CC1=C(CO)C2(C)CCCC(C)(C)C2C(O)C1O (configuration not stated) | inactive | inactive | inactive |  |  | 
CC(=O)OC1(C)CC(O)C2(O)C=COC(OC3OC(CO)C(O)C(O)C3O)C12 (configuration not stated) | inactive | inactive | inactive |  |  | 
COCC1OC(n2cnc3c(=O)[nH]cnc32)C(O)C1O (configuration not stated) | inactive | inactive | inactive |  |  | 
COc1ccc(/C=C/C(=O)N2CCCC2)cc1 | inactive | inactive | inactive |  |  | 
C[C@@]1(O)[C@H](O)[C@@H](CO)O[C@H]1n1cnc2c(=O)[nH]c(N)nc21 | inactive | inactive | inactive |  |  | 
OCC1=C[C@@H](O)[C@@H]2C=CO[C@@H](O[C@@H]3O[C@H](CO)[C@@H](O)[C@H](O)[C@H]3O)[C@H]12 | inactive | inactive | inactive |  |  | 
C=CCc1cc(OC)c(OC(C)C(O)c2ccc(O)c(OC)c2)c(OC)c1 (configuration not stated) | inactive | inactive | inactive |  |  | 
C[C@@H]1[C@H]2[C@H](O[C@@H]3O[C@H](CO)[C@@H](O)[C@H](O)[C@H]3O)OC=C(C(=O)O)[C@H]2C[C@@H]1OC(=O)/C=C/c1ccc(O)cc1 | inactive | inactive | inactive |  |  | 
